Measured values from PubChem BioAssay (NCATS).
Inconclusive results are not listed. Activity calls are given as the source filed them. Calls follow the shape of the dose curve; as a rule, active = well fitted cell-killing curve with a large enough effect; inconclusive = small, poorly fitted or top-dose-only effect, or effect the other way; inactive = flat fitted curve, though single readings scatter. Where a SMILES comes first, the peptide text is derived from it. The star is where a group is joined. AFC = O=c1cc(C(F)(F)F)c2ccc(N*)cc2o1

Tests used:
Assay in all cases: Primary qHTS to identify gynecologic anti-cancer compounds using libraries of approved drugs and bioactive compounds (AID 1345084); also: nearly all actives have a fitted effect of over 55% in size
CAOV3 = details: Gynecologic cancer cell panel viability, ATPlite luminescence, 48 h; series mostly up to 57.5 µM
In short: (§1)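 Cell viability after 48 h drug treatment, ATPlite luminescence readout; five doses.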

CASKI = details: Gynecologic cancer cell panel viability, ATPlite luminescence, 48 h; series mostly up to 57.5 µM
In short: as §1

Es-2 = details: Gynecologic cancer cell panel viability, ATPlite luminescence, 48 h; series mostly up to 57.5 µM
In short: as §1

HeLa = details: Gynecologic cancer cell panel viability, ATPlite luminescence, 48 h; series mostly up to 57.5 µM
In short: as §1

Hek293T = details: Gynecologic cancer cell panel viability, ATPlite luminescence, 48 h, control line for the selectivity index; series mostly up to 57.5 µM
In short: as §1

JEG-3 = details: Gynecologic cancer cell panel viability, ATPlite luminescence, 48 h; series mostly up to 57.5 µM
In short: as §1

OV90 = details: Gynecologic cancer cell panel viability, ATPlite luminescence, 48 h; series mostly up to 57.5 µM
In short: as §1

PA-1 = details: Gynecologic cancer cell panel viability, ATPlite luminescence, 48 h; series mostly up to 57.5 µM
In short: as §1

SKOV3 = details: Gynecologic cancer cell panel viability, ATPlite luminescence, 48 h; series mostly up to 57.5 µM
In short: as §1

Tov-21-G = details: Gynecologic cancer cell panel viability, ATPlite luminescence, 48 h; series mostly up to 57.5 µM
In short: as §1

Tov112D = details: Gynecologic cancer cell panel viability, ATPlite luminescence, 48 h; series mostly up to 57.5 µM
In short: as §1
% is scaled to controls: 0 for no effect and ±100 for the full control effect.

C[C@]1(OC(=O)/C=C/c2ccccc2)C[C@H](O)[C@]2(O)C=CO[C@@H](O[C@@H]3O[C@H](CO)[C@@H](O)[C@H](O)[C@H]3O)C12 (some centres undefined)
inactive: Potency (CAOV3) | Potency (CASKI) | Potency (Es-2) | Potency (HeLa) | Potency (Hek293T) | Potency (JEG-3) | Potency (OV90) | Potency (PA-1) | Potency (SKOV3) | Potency (Tov-21-G) | Potency (Tov112D)

COc1c(C)c2c(c(O)c1C/C=C(\C)CC/C=C(\C)CCC(=O)O)C(=O)OC2
inactive: Potency (CAOV3) | Potency (CASKI) | Potency (Es-2) | Potency (HeLa) | Potency (Hek293T) | Potency (JEG-3) | Potency (OV90) | Potency (PA-1) | Potency (SKOV3) | Potency (Tov-21-G) | Potency (Tov112D)

C[C@@H]1C(=O)O[C@H]2CC34[C@H]5C[C@@H](C(C)(C)C)C36[C@@H](OC(=O)[C@@H]6O)O[C@@]4(C(=O)O5)[C@]21O (some centres undefined)
inactive: Potency (CAOV3) | Potency (CASKI) | Potency (Es-2) | Potency (HeLa) | Potency (Hek293T) | Potency (JEG-3) | Potency (OV90) | Potency (PA-1) | Potency (SKOV3) | Potency (Tov-21-G) | Potency (Tov112D)

COc1ccccc1CC(C(=O)O)N(C)C(=O)c1ccccc1 (centres undefined)
inactive: Potency (CAOV3) | Potency (CASKI) | Potency (Es-2) | Potency (HeLa) | Potency (Hek293T) | Potency (JEG-3) | Potency (OV90) | Potency (PA-1) | Potency (SKOV3) | Potency (Tov-21-G) | Potency (Tov112D)

C/C=C(\C)C(=O)O[C@@H]1CC2[C@@H](CC=C3C[C@@H](O[C@H]4C[C@H](OC)[C@H](O[C@H]5C[C@H](OC)[C@H](O[C@H]6C[C@H](OC)[C@H](O[C@H]7C[C@@H](OC)[C@H](O[C@@H]8O[C@H](CO)[C@@H](O)[C@H](O)[C@H]8O)[C@@H](C)O7)[C@@H](C)O6)[C@@H](C)O5)[C@@H](C)O4)CC[C@@]32C)[C@@]2(O)CC[C@H](C(C)=O)[C@@]12C (some centres undefined)
inactive: activity change, negative = cytotoxicity (CAOV3) -0.474% [at 6.55 µM] | activity change, negative = cytotoxicity (CASKI) -0.911% [at 6.55 µM] | activity change, negative = cytotoxicity (Es-2) -1.08% [at 6.55 µM] | activity change, negative = cytotoxicity (HeLa) -14.4% [at 6.55 µM] | activity change, negative = cytotoxicity (Hek293T) 11.8% [at 6.55 µM] | activity change, negative = cytotoxicity (JEG-3) -0.396% [at 6.55 µM] | activity change, negative = cytotoxicity (OV90) 3.72% [at 6.55 µM] | activity change, negative = cytotoxicity (PA-1) -8.02% [at 6.55 µM] | activity change, negative = cytotoxicity (SKOV3) -0.126% [at 6.55 µM] | activity change, negative = cytotoxicity (Tov-21-G) 2.08% [at 6.55 µM] | activity change, negative = cytotoxicity (Tov112D) -2.78% [at 6.55 µM]

CC(C)=CC/C=C(/C)[C@H]1CC[C@]2(C)[C@@H]1[C@H](O)CC1[C@@]3(C)CC[C@H](O)C(C)(C)[C@@H]3[C@@H](O[C@@H]3O[C@H](CO)[C@@H](O)[C@H](O)[C@H]3O[C@@H]3O[C@@H](C)[C@H](O)[C@@H](O)[C@H]3O)C[C@]12C (some centres undefined)
inactive: Potency (CAOV3) | Potency (CASKI) | Potency (Es-2) | Potency (HeLa) | Potency (Hek293T) | Potency (JEG-3) | Potency (OV90) | Potency (PA-1) | Potency (SKOV3) | Potency (Tov-21-G) | Potency (Tov112D)

CC1C(=O)CC2C3C(O)CC(C(=O)O)C12CC3(C)C (centres undefined)
inactive: Potency (CAOV3) | Potency (CASKI) | Potency (Es-2) | Potency (HeLa) | Potency (Hek293T) | Potency (JEG-3) | Potency (OV90) | Potency (PA-1) | Potency (SKOV3) | Potency (Tov-21-G) | Potency (Tov112D)

C/C=C/C=C/C(CC(=O)O)Nc1ccc(C=O)cc1 (centres undefined)
inactive: Potency (CAOV3) | Potency (CASKI) | Potency (Es-2) | Potency (HeLa) | Potency (Hek293T) | Potency (JEG-3) | Potency (OV90) | Potency (PA-1) | Potency (SKOV3) | Potency (Tov-21-G) | Potency (Tov112D)

CC1(C)CC2C3=CCC4C5(C)CCC(OC6OC(CO)C(O)C(OC7OC(CO)C(O)C(OC8OC(CO)C(O)C(OC9OC(COC%10OC(CO)C(O)C(O)C%10O)C(O)C(O)C9O)C8O)C7O)C6O)C(C)(C)C5CCC4(C)C3(C)CCC2(C(=O)O)CC1O (centres undefined)
inactive: activity change, negative = cytotoxicity (CAOV3) 3.47% [at 6.55 µM] | activity change, negative = cytotoxicity (CASKI) -0.0614% [at 6.55 µM] | activity change, negative = cytotoxicity (Es-2) 1.92% [at 6.55 µM] | activity change, negative = cytotoxicity (HeLa) -11.1% [at 6.55 µM] | activity change, negative = cytotoxicity (Hek293T) -9.53% [at 6.55 µM] | activity change, negative = cytotoxicity (JEG-3) 6.92% [at 6.55 µM] | activity change, negative = cytotoxicity (OV90) 0.668% [at 6.55 µM] | activity change, negative = cytotoxicity (PA-1) 1.44% [at 6.55 µM] | activity change, negative = cytotoxicity (SKOV3) 0% [at 6.55 µM] | activity change, negative = cytotoxicity (Tov-21-G) -2.7% [at 6.55 µM] | activity change, negative = cytotoxicity (Tov112D) 1.66% [at 6.55 µM]

CC(=O)N[C@@H](CC(C)C)C(=O)N[C@@H](CCC(=O)O)C(=O)N[C@@H](CCC(=O)O)C(=O)N[C@@H](CC(=O)O)C(=O)Nc1ccc2c(C(F)(F)F)cc(=O)oc2c1 (Ac-LEED-{AFC})
inactive: Potency (CAOV3) | Potency (CASKI) | Potency (Es-2) | Potency (HeLa) | Potency (Hek293T) | Potency (JEG-3) | Potency (OV90) | Potency (PA-1) | Potency (SKOV3) | Potency (Tov-21-G) | Potency (Tov112D)

C[C@@H]1O[C@@H](O[C@H]2[C@H](O[C@H]3CO[C@@H](O[C@H]4CC[C@@]5(C)C(CC[C@]6(C)C5CC[C@]57OC[C@@]8(CC[C@](C)(CO)CC85)[C@H](O)C[C@]76C)C4(C)C)[C@H](O[C@@H]4O[C@H](CO)[C@@H](O)[C@H](O)[C@H]4O)[C@H]3O)O[C@H](CO)[C@@H](O)[C@@H]2O)[C@H](O)[C@H](O)[C@H]1O (some centres undefined)
inactive: activity change, negative = cytotoxicity (CAOV3) -8.26% [at 11.6 µM] | activity change, negative = cytotoxicity (CASKI) -2.01% [at 11.6 µM] | activity change, negative = cytotoxicity (Es-2) -8.3% [at 11.6 µM] | activity change, negative = cytotoxicity (HeLa) 0% [at 11.6 µM] | activity change, negative = cytotoxicity (Hek293T) 0.0587% [at 11.6 µM] | activity change, negative = cytotoxicity (JEG-3) -0.317% [at 11.6 µM] | activity change, negative = cytotoxicity (OV90) 0.0764% [at 11.6 µM] | activity change, negative = cytotoxicity (PA-1) 4.72% [at 11.6 µM] | activity change, negative = cytotoxicity (SKOV3) 20.5% [at 11.6 µM] | activity change, negative = cytotoxicity (Tov-21-G) -1.65% [at 11.6 µM] | activity change, negative = cytotoxicity (Tov112D) -8.07% [at 11.6 µM]

C=C1CC2[C@]3(C)C(=C(O)C(=O)[C@@]2(C)[C@]2(C(=O)OC)C(=O)C(C)OC(=O)[C@@]12C)C(C)(C)C(=O)CC3O (some centres undefined)
inactive: Potency (CAOV3) | Potency (CASKI) | Potency (Es-2) | Potency (HeLa) | Potency (Hek293T) | Potency (JEG-3) | Potency (OV90) | Potency (PA-1) | Potency (SKOV3) | Potency (Tov-21-G) | Potency (Tov112D)

c1ccc(C(OC2CCN(CCCc3nn[nH]n3)CC2)c2ccccc2)cc1
inactive: Potency (CAOV3) | Potency (CASKI) | Potency (Es-2) | Potency (HeLa) | Potency (Hek293T) | Potency (JEG-3) | Potency (OV90) | Potency (PA-1) | Potency (SKOV3) | Potency (Tov-21-G) | Potency (Tov112D)

CC1CCC2C(C(=O)O)=CC3CC(C)(C)CC132 (centres undefined)
inactive: Potency (CAOV3) | Potency (CASKI) | Potency (Es-2) | Potency (HeLa) | Potency (Hek293T) | Potency (JEG-3) | Potency (OV90) | Potency (PA-1) | Potency (SKOV3) | Potency (Tov-21-G) | Potency (Tov112D)
